Source: PubChem
The list is not random: actives were taken first. Their share in the collection is about 2.4%.
D2 PAM-1: potentiates the human D2 dopamine receptor allosterically; P14416; DiscoveRx D2 beta-arrestin cells, luminescence, 90 min; 100% = 57 uM dopamine signal; potentiation, % (no concentration beside the values); actives 0.23% (n = 360,000); AID 624464; in the data active = potentiation above about 50%
Target sequence (P14416 whole entry, looked up): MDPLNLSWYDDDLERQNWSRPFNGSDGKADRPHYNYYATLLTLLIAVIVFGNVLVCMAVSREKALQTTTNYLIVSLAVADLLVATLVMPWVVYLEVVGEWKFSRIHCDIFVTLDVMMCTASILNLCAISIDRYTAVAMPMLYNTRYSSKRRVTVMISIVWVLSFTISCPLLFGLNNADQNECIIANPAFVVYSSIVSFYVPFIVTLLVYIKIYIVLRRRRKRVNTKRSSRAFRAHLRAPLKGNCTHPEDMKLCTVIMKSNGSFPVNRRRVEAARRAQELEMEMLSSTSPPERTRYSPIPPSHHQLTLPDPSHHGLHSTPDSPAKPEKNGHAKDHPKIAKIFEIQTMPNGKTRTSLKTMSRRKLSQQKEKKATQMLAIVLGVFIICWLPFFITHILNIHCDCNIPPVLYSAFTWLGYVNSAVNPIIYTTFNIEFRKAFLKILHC
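PathHunter D2 cells, attached overnight at 37 deg C, received compound in DMSO plus dopamine at EC20 (50 nM final) for 90 min at 37 deg C. Beta-arrestin recruitment was read as luminescence after 1 h with detection reagent at ambient temperature.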
D2 antag: antagonists of human D2 dopamine receptor; P14416; HEK293 TREx D2 cells, calcium flux, dopamine EC80; inhibition, % at 10 µM; actives 2% (n = 340,000); in the data active = inhibition above about 30%; inactive = below that, where a call was filed
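Antagonism is scored as inhibition of an EC80 dopamine-evoked calcium signal in a force-coupled, tetracycline-inducible HEK293 T-REx D2 line, with compound present 180 s before agonist.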
D2 ag-1: human D2 receptor agonism in beta-arrestin assay; DiscoveRx PathHunter D2 beta-arrestin, luminescence, 90 min; 100% = 57 uM dopamine signal; activation, % (no concentration beside the values); actives 0.084% (n = 360,000); in the data active = activation above about 40%
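Agonist mode: compounds alone added to overnight-plated D2 PathHunter cells for 90 min at 37 C, with 57 uM final dopamine (EC100) defining full response. Beta-arrestin recruitment detected by chemiluminescent reagent, read after 1 h at ambient temperature.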
D2 PAM-2: positive allosteric modulators of human D2 dopamine receptor | HEK293 T-REx D2, calcium flux, EC20 dopamine potentiation | potentiation, % at 10 µM | actives 0.34% (n = 340,000) | AID 485347;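 active = potentiation over 3 SD above the plate norm, cut at about 30% in these data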
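Primary screen. Calcium kinetics in induced HEK293 T-REx D2 cells: compound pre-addition 180 s, EC20 dopamine, 180 s more.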
D2 ag-2: D2 dopamine receptor (human) agonism; P14416; HEK293 T-REx D2 cells, calcium flux agonist mode; activation, % at 2 µM; actives 0.53% (n = 340,000);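 active = activation over 3 SD above normal in the single-dose calcium agonist read, cut at about 30% in these data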
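In this primary screen, compounds producing a positive calcium signal within 180 s of addition to tetracycline-induced, force-coupled HEK293 Trex D2 cells are flagged; cells are dye-loaded with a no-wash calcium kit beforehand.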
Each line names hits and unclear results; the compound was inactive in the other large screens.

O=S(=O)(c1ccccc1)n1nc(-c2ccco2)nc1NCc1ccccc1	none (no result: D2 PAM-1, D2 antag, D2 ag-1)
CC(C)c1ccccc1-n1cc[nH]c1=S	none
CCOc1ccc(-n2c(SCC(=O)NC)nnc2-c2ccco2)cc1	D2 antag 36
Fc1ccc(Nc2nc3ccccc3s2)cc1	D2 antag 33
CCOC(=O)N1CCN(Cc2nc(N)nc(Nc3ccc(Cl)cc3)n2)CC1	none
Cc1c(Cl)cccc1NC(=O)Cc1ccc([N+](=O)[O-])cc1	D2 antag 45
O=C(Nc1c[nH]c(=O)[nH]c1=O)c1ccccc1Br	none
COc1ccc(NC(=S)NCC(c2cccnc2)N2CCOCC2)cc1 (stereo not drawn)	D2 PAM-2 30.3
Cc1cc(NC(=O)CCN2CCC(C)CC2)ccc1Br	D2 antag 39.1
CCNC(=O)C1CCCN(C(=O)C(c2ccccc2)c2ccccc2)CC1 (stereo not drawn)	none (no result: D2 antag, D2 PAM-2, D2 ag-2)
CCOc1ccc(OCCOCCN2CCCC2)cc1	none
CCOC(=O)Cc1ccc(NC(=O)N2CCOc3ccc(C)cc32)cc1	none (no result: D2 PAM-1, D2 antag, D2 ag-1)
COc1ccc(Cl)cc1S(=O)(=O)N1CCN(Cc2ccc3c(c2)OCO3)CC1	none
O=C(CN1CCOCC1)Nc1scc2c1c(=O)oc1ccccc12	D2 antag 35.7
COc1cc(OC)c(S(=O)(=O)NC(C)C)cc1C(=O)O	none
O=C(Nc1ccc(Cl)cc1)N1CCC(c2nc(-c3ccccc3Cl)no2)CC1	D2 antag 31
Cc1nc2cc(C(=O)O)ccc2n1-c1ccc(C(C)C)cc1	none (no result: D2 PAM-1, D2 antag, D2 ag-1)
CC1Cc2ccccc2N1C(=O)COC(=O)c1ccc([N+](=O)[O-])o1 (stereo not drawn)	D2 PAM-1 58 (no result: D2 antag, D2 PAM-2, D2 ag-2)
O=C(Nc1ccc(-n2nncc2-c2ccco2)cc1)c1cccc(F)c1	D2 antag 42
COC(=O)NCC(c1cccnc1)N1CCOCC1 (stereo not drawn)	none
CC1=C(C(N)=O)C(c2cccnc2)n2nc(SCc3ccccc3Cl)nc2N1 (stereo not drawn)	D2 antag 34.6
CC1CCC(NC(=O)C2(C)Cc3ccccc3C(=O)N2Cc2ccc(F)cc2)CC1 (stereo not drawn)	none (no result: D2 PAM-1, D2 antag, D2 ag-1)
COc1ccccc1N1CCN(Cc2cc3c(cc2[N+](=O)[O-])OCO3)CC1	D2 antag 52
COc1ccc([N+](=O)[O-])cc1NC(=O)C(C)OC(=O)CN1C(=O)C2CC=CCC2C1=O (stereo not drawn)	none
O=C(CCN1CCOCC1)N/N=C/c1cc(Br)cc(Br)c1O	D2 antag 36
CCC1CCCCN1C(=O)COc1cc(=O)n(C)c2ccccc12 (stereo not drawn)	none
Cc1ccc2nc(-c3ccco3)c(Cc3cccc(F)c3)n2c1	none (no result: D2 antag, D2 PAM-2, D2 ag-2)
COc1ccc(/C=C2\SC(=O)N(CCNC(=O)C3CC(=O)N(c4ccccc4)C3)C2=O)cc1 (stereo not drawn)	D2 PAM-2 37
NS(=O)(=O)c1ccc(CCNC(=O)Cn2c(=O)c3cccn3c3ccc(F)cc32)cc1	none (no result: D2 PAM-1, D2 antag, D2 ag-1)
CC(C)(C)NCC(O)COc1ccccc1C(C)(C)C (stereo not drawn)	none
CCCN1CCC(=O)N([C@H](CSc2ccc(Br)cc2)c2ccccc2)CC1	none
CC(=O)C1=CCC(c2cccc3ccccc23)N(S(=O)(=O)c2ccc(C)cc2)C1 (stereo not drawn)	none (no result: D2 antag, D2 PAM-2, D2 ag-2)
CCOC(=O)/C(=C\C=C1/Sc2cc(OCC)c(OCC)cc2N1CC)C(C)=O	D2 antag 65, D2 ag-2 100
O=C(COC(=O)c1ccc(F)cc1F)NC1CC1	D2 antag 31
CN1CCN(c2ccc(NS(=O)(=O)c3ccc(Cl)cc3)cn2)CC1	D2 antag 33
Cc1ccc(NC(=O)NC(=O)N(C(C)C)S(=O)(=O)c2ccc(C)cc2)cc1	D2 antag 44
O=C(Nc1cccc(C(F)(F)F)c1)C1CCN(S(=O)(=O)c2ccc(N3CCCC3=O)cc2)CC1	D2 antag 64
COc1ccc(NC(=O)[C@@H](NC(=O)N2C[C@H]3C[C@@H](C2)c2cccc(=O)n2C3)C(C)C)cc1OC	none
COc1cccc(-c2cc(C(=O)Nc3cc(OC)c(OC)c(OC)c3)no2)c1	D2 antag 44
COC(=O)c1[nH]c2cccc(OC)c2c1NC(=O)CCN1CCN(c2cccc(Cl)c2)CC1	D2 antag 38 (no result: D2 PAM-1, D2 ag-1)
COc1ccc(CCN(Cc2cc3cccc(C)c3[nH]c2=O)C(=O)NC2CCCCC2)cc1OC	D2 antag 31
Cn1c(SCC(=O)Nc2ccc(N3CCOCC3)c(Cl)c2)nnc1-c1ccccc1	none (no result: D2 antag, D2 PAM-2, D2 ag-2)
Cc1ccccc1S(=O)Cc1ccc(C(=O)NCc2ccccc2Cl)o1 (stereo not drawn)	none (no result: D2 PAM-1, D2 antag, D2 ag-1)
COc1ccccc1/C=N\Nc1cn[nH]c(=O)c1Cl	D2 antag 30
CCOC(=O)CNC(=O)N1[C@H](c2cccs2)[C@@H](C)C(=O)[C@@H](C)[C@@H]1c1cccs1	none (no result: D2 PAM-1, D2 antag, D2 ag-1)
O=C(O)CCC(=O)Nc1ccc(C(=O)N2CCCCC2)cc1	D2 PAM-2 33
CCOC(=O)C1=C(c2ccccc2)NC(SCC(=O)Nc2cccc(C)c2)=C(C#N)C1c1ccco1 (stereo not drawn)	none
COc1ccccc1NC(=O)C(C)OC(=O)C1CC(=O)N(c2ccc3c(c2)OCCO3)C1 (stereo not drawn)	D2 PAM-1 62.6
CCc1nnc(NC(=O)CSc2nnc(Cc3ccccc3)o2)s1	none
O=C(CNC1CCN(Cc2ccccc2)CC1)Nc1ccc(S(=O)(=O)N2CCCCC2)cc1	D2 antag 37
O=C(NC1CC1)c1cc2c(s1)-c1ccccc1OC2	D2 antag 34
CCOC(=O)N1CCC(NCCNC(=O)c2ccc(F)cc2)CC1	D2 antag 66
Oc1ccc(Cl)cc1CNCc1ccc(F)cc1	none
COc1ccc(Cl)cc1NC(=O)c1ccccc1C	D2 antag 32
C=C(C)c1cccc(C(C)(C)NC(=O)NCc2ccncc2)c1	D2 antag 35
COc1cccc(OCC(O)CN2CCC(Cc3ccccc3)CC2)c1 (stereo not drawn)	none
Cc1cccc(CNc2ccc(C(CC(N)=O)NC(=O)Cc3cccc4ccccc34)cc2[N+](=O)[O-])c1 (stereo not drawn)	D2 antag 34
CC(C)C(C)(C#N)NC(=O)CSc1ncnc2sc(-c3ccccc3)cc12 (stereo not drawn)	D2 antag 31
